# From PubChem BioAssay AID624167 (Sanford-Burnham Center for Chemical Genomics, 2012)
# Assay: inhibition of PEG-3 promoter-driven reporter – cell-based, HeLa, luciferase, CREF/GAPDH counter-screen panel, dose response (AID 624167)
# Settings: CREF/GAPDH counter-screens; run 2, dose range 1, at 100 µM (top of the series)
row,SMILES,inhibition
1,COC(COC(N)=O)C1=C(N2CC2)C(=O)C(C)=C(N2CC2)C1=O (stereo not drawn),89%
2,CC(=O)OC1CC[C@]2(C#N)[C@H]3CC[C@]4(C)[C@H](C5C=CC(=O)O5)CCC4(O)C3CCC2(O)C1 (stereo partly drawn),83.6%
3,C=Cc1cc(OC)c2c(c1)c(=O)oc1c2cc(OC)c2c(O)ccc(C3OC(C)C(O)C(C)(O)C3O)c21 (stereo not drawn),40.5%
4,O=C(CSC1c2ccccc2-c2ccccc21)N/N=C/c1ccccc1O,53.7%
5,CCC(c1nnnn1-c1ccc2c(c1)OCCO2)N1CCC(n2c(=O)[nH]c3ccccc32)CC1 (stereo not drawn),100%
6,COc1cc2nc(CN3CC=C(c4ccccc4)CC3)[nH]c(=O)c2cc1OC,59.5%
7,CC(=O)OC1(C)CC(C)C(=O)C(C(O)CC2CC(=O)NC(=O)C2)C1 (stereo not drawn),95.8%
8,CC1=CC2/C=C(\C)CCC(O)C(O)/C=C/C(=O)C23C(=O)NC(CC(C)C)C3C1C (stereo not drawn),100%
